Compounds without any hit were thinned out: in the full panel of roughly 79,000, 15% have a hit. Calls of active or inactive are those of the source. Rule as the data show it: active = growth inhibition above about 70%; inactive = the rest.
Experiments:
[1] = NCI Yeast Anticancer Drug Screen. Data for the rad50 strain (AID 155);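 also: 0% = growth of vehicle-only cultures of the same strain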; settings: S. cerevisiae rad50 strain growth inhibition, hits give high values
Outline: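 Cells are treated with compound, grown, and their growth is then scored against vehicle-only cultures of the same repair-deficient yeast strain.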

[2] = NCI Yeast Anticancer Drug Screen. Data for the mec2-1 strain (AID 157); settings: S. cerevisiae mec2-1 strain, hits give high values
Outline: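 mec2-1 yeast strain, carrying an alteration in DNA damage repair or cell cycle control, was exposed to compounds; growth inhibition was measured relative to vehicle-treated controls.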

[3] = NCI Yeast Anticancer Drug Screen. Data for the sgs1 mgt1 strain (AID 161);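 also: 0% = growth of cultures given vehicle only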; settings: S. cerevisiae sgs1 mgt1 strain, hits give high values
Outline: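 Yeast cells carrying a defined DNA-repair defect were exposed to test compounds. Growth inhibition was measured relative to vehicle-treated controls.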

[4] = NCI Yeast Anticancer Drug Screen. Data for the cln2 rad14 strain (AID 165);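 also: 0% = growth equal to vehicle treated cultures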; settings: S. cerevisiae cln2 rad14 strain, hits give high values
Outline: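 Yeast carrying cln2 and rad14 alterations (cell cycle control and DNA damage repair) were exposed to compounds. Growth inhibition was measured against vehicle-treated controls.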

[5] = NCI Yeast Anticancer Drug Screen. Data for the bub3 strain (AID 167); settings: S. cerevisiae bub3 mutant strain, hits give high values
Outline: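 Part of a panel of yeast mutants defective in DNA damage repair or cell cycle regulation. Each strain is grown with compound, and inhibition is calculated relative to solvent-treated cultures.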

[6] = NCI Yeast Anticancer Drug Screen. Data for the mlh1 rad18 strain (AID 175); settings: S. cerevisiae mlh1 rad18 strain growth inhibition, hits give high values
Outline: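 Growth inhibition of the yeast strain was measured after compound exposure and expressed relative to vehicle-treated controls. The strain carries defined defects in DNA damage repair.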

[7] = at 5.0 µM (retest, dose inferred, filed as 0.5)
[8] = at 50.0 µM (retest, dose inferred, filed as 5.0)

Measured: growth inhibition

NN(Cc1ccccc1)c1ccccc1
inactive: [1]; [7] 50% | [2]; [7] 47% | [3]; [7] 20% | [4]; [7] 43% | [5]; [7] 40% | [6]; [7] 27%
active: [1]; [8] 83% | [1]; at 50.0 µM 89.3% | [2]; [8] 87% | [2]; at 50.0 µM 91.7% | [3]; [8] 100% | [3]; at 50.0 µM 91.8% | [4]; [8] 99% | [4]; at 50.0 µM 90% | [5]; [8] 99% | [5]; at 50.0 µM 90.5% | [6]; [8] 77% | [6]; at 50.0 µM 88.6%

COc1ccc2c(c1)CCCN2CCCCCCCCCCN1CCCCC1
inactive: [1]; [7] 13% | [1]; [8] 38% | [2]; [7] 7% | [2]; [8] 34% | [2]; at 50.0 µM 56.9% | [3]; [7] 36% | [4]; [7] 28% | [4]; [8] 28% | [5]; [7] 35% | [5]; [8] 60% | [5]; at 50.0 µM 59.8% | [6]; [7] 25% | [6]; [8] 25% | [6]; at 50.0 µM 61.4%
active: [1]; at 50.0 µM 71.3% | [3]; [8] 73% | [3]; at 50.0 µM 80.8% | [4]; at 50.0 µM 71.2%

Nc1ncc(C(=O)c2ccccc2)cc1[N+](=O)[O-]
inactive: [1]; [7] -142% | [1]; [8] -110% | [1]; at 50.0 µM -5.7% | [2]; [7] -44% | [2]; [8] -37% | [2]; at 50.0 µM 21.8% | [3]; [7] -61% | [3]; [8] -45% | [3]; at 50.0 µM -5.95% | [4]; [7] -56% | [4]; [8] -22% | [4]; at 50.0 µM 38.9% | [5]; [7] -76% | [5]; [8] -58% | [5]; at 50.0 µM -2.9% | [6]; [7] -138% | [6]; [8] -87% | [6]; at 50.0 µM -0.8%

CCCCCN(CCCCC)CC(=O)OCC1(C)CCCC2(C)C3CCC(C(C)C)=CC3=CCC12 (stereo not given)
inactive: [1]; [7] 1% | [1]; [8] 22% | [1]; at 50.0 µM -3.45% | [2]; [7] 2% | [2]; [8] 54% | [2]; at 50.0 µM -9.75% | [3]; [7] -3% | [4]; [7] -1% | [4]; [8] 39% | [4]; at 50.0 µM -59% | [5]; [7] 1% | [5]; at 50.0 µM -8.05% | [6]; [7] 2% | [6]; [8] 67% | [6]; at 50.0 µM 28.4%
active: [3]; [8] 80% | [3]; at 50.0 µM 74.2% | [5]; [8] 73%

NC(=O)N/N=C1/CC2CCCCC2c2ccccc21 (stereo not given)
active: [1]; [8] 92% | [2]; [8] 86% | [5]; [8] 94% | [5]; at 50.0 µM 86.2% | [6]; [8] 94%
inactive: [1]; [7] 12% | [1]; at 50.0 µM 67.8% | [2]; [7] -4% | [2]; at 50.0 µM 13% | [3]; [7] -2% | [3]; [8] 66% | [3]; at 50.0 µM 58% | [4]; [7] 0% | [4]; [8] 69% | [4]; at 50.0 µM 19.2% | [5]; [7] 0% | [6]; [7] -6% | [6]; at 50.0 µM 23.5%

CN(C(=O)C(Cl)Cl)c1ccc(-c2csc(-c3ccccc3)n2)cc1
active: [4]; at 50.0 µM 95.8% | [5]; at 50.0 µM 97%
inactive: [1]; [7] 5% | [1]; [8] 12% | [1]; at 50.0 µM 12.9% | [2]; [7] 10% | [2]; [8] -1% | [2]; at 50.0 µM 33.9% | [3]; [7] 6% | [3]; [8] 20% | [3]; at 50.0 µM -7.4% | [4]; [7] -2% | [4]; [8] -3% | [5]; [7] 2% | [5]; [8] 22% | [6]; [7] 4% | [6]; [8] 7% | [6]; at 50.0 µM 22.4%

OC(CN1CCCCC1)c1ccc2c(ccc3ccccc32)c1 (stereo not given)
inactive: [1]; [7] 21% | [1]; [8] 54% | [2]; [7] 6% | [2]; [8] 46% | [2]; at 50.0 µM 50% | [3]; [7] 35% | [4]; [7] 19% | [4]; [8] 50% | [5]; [7] 25% | [5]; [8] 69% | [6]; [7] 22% | [6]; [8] 61%
active: [1]; at 50.0 µM 83% | [3]; [8] 75% | [3]; at 50.0 µM 88.2% | [4]; at 50.0 µM 75% | [5]; at 50.0 µM 91.8% | [6]; at 50.0 µM 87.5%

O=C(O)/C(=C\c1cc(I)c(O)c(I)c1)c1ccc(I)cc1
inactive: [1]; [7] 3% | [1]; [8] 39% | [2]; [7] 42% | [3]; [7] 34% | [4]; [7] 19% | [5]; [7] 3% | [5]; [8] 59% | [5]; at 50.0 µM 48% | [6]; [7] 37%
active: [1]; at 50.0 µM 88.3% | [2]; [8] 70% | [2]; at 50.0 µM 80.6% | [3]; [8] 75% | [3]; at 50.0 µM 91.8% | [4]; [8] 70% | [4]; at 50.0 µM 82.7% | [6]; [8] 76% | [6]; at 50.0 µM 80.8%

[Cl][Sn]([CH2][CH2][Sn]([Cl])([c]1ccccc1)[c]1ccccc1)([c]1ccccc1)[c]1ccccc1
active: [1]; [7] 99% | [1]; [8] 98% | [1]; at 50.0 µM 94.5% | [2]; [7] 99% | [2]; [8] 97% | [2]; at 50.0 µM 92.2% | [3]; [7] 99% | [3]; [8] 97% | [3]; at 50.0 µM 95.2% | [4]; [7] 97% | [4]; [8] 96% | [4]; at 50.0 µM 87.5% | [5]; [7] 96% | [5]; [8] 98% | [5]; at 50.0 µM 90.9% | [6]; [7] 99% | [6]; [8] 98% | [6]; at 50.0 µM 94.2%

S=C(Nc1ccc(Cl)c(Cl)c1)N1c2ccccc2-n2cccc2C1c1cccnc1 (stereo not given)
active: [1]; [8] 99% | [1]; at 50.0 µM 80.8% | [2]; [8] 99% | [2]; at 50.0 µM 84.5% | [3]; [8] 94% | [3]; at 50.0 µM 85% | [4]; [7] 91% | [4]; [8] 94% | [4]; at 50.0 µM 84.7% | [5]; [7] 72% | [5]; [8] 89% | [5]; at 50.0 µM 84% | [6]; [8] 100% | [6]; at 50.0 µM 87.8%
inactive: [1]; [7] 49% | [2]; [7] 46% | [3]; [7] 59% | [6]; [7] 45%

From PubChem BioAssay (NCI)
